Screens (PubChem)
KCNQ2 pot: potentiators of rat KCNQ2 potassium channel | AID 2239, 2010 | B-score at 10 µM | hit rate 0.54% among 310,000 | Potassium voltage-gated channel subfamily KQT member 2 (Rattus norvegicus), O88943 | CHO-K1 KCNQ2, FluxOR thallium flux fluorescence; active compounds read high;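 active means fluorescence ratio B-score at least 3 SD of library B-scores, with initial fluorescence B-score within 3 of them, cut at about 5.3 in these data; same plate scores as AID 2156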;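 further: B-score of peak minus minimum over baseline fluorescence ratio after K+ and Tl+ stimulus; positive B-score means potentiation of KCNQ2 with more thallium influx and brighter signal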
KCNQ2 block: rat KCNQ2 potassium channel inhibitors, primary screen, cell-based, CHO-K1, FluxOR thallium flux, B-score. hit rate 1.1% among 310,000. Potassium voltage-gated channel subfamily KQT member 2 (Rattus norvegicus), O88943. 20 min; active compounds read low. B-score at 10 µM;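 active means fluorescence ratio B-score at most minus 3 library SDs, with starting brightness B-score within 2 library SDs, cut at about -5.5 in these data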
Kir21 conf inh: mouse Kir2.1 channel blockers, retest, confirmation, cell-based, FluxOR thallium flux, duplicate; Kir2.1-expressing cells, FluxOR thallium flux fluorescence; active compounds read low; hit rate 41% among 2,300; shares compounds with KCNQ2 pot; Tl flux remaining, % of negative control (active compounds read low), % at 10 µM;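 active means Primary-screen hit whose thallium flux fell at least 3 control SD below untreated wells in both duplicates, with normal baseline fluorescence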;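 further: 0% = blank wells without stimulus and 100% = stimulated no-compound controls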
Target sequence (P35561 whole entry, looked up): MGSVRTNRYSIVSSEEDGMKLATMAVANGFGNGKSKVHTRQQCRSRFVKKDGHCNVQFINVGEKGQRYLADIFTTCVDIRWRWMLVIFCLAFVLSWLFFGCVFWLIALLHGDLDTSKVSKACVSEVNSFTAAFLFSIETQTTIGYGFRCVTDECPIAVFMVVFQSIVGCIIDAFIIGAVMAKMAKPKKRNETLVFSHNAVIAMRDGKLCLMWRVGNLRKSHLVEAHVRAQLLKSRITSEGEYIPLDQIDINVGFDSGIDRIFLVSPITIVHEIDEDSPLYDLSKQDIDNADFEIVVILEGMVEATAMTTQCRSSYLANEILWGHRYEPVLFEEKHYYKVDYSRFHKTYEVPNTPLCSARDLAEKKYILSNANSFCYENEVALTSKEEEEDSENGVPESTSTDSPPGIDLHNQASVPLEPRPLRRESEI
HEK293 ctr: counter-screen for Kir2.1 inhibitors: effect in parental HEK293 cells. shares compounds with KCNQ2 pot. FluxOR thallium flux fluorescence; 0% = unstimulated blank wells. FluxOR signal as % of negative control (100 = no effect), % at 10 µM. hit rate 19% among 2,300;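 active means dye signal at least 3 control SD above or below untreated wells in both duplicates, raw fluorescence within 3, either direction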;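 further: percent is based on the flux ratio of peak minus minimum fluorescence over baseline F0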
CHO-K1 ctr: nonspecific thallium flux increase in parental CHO-K1, confirmation, counter-screen for KCNQ2 potentiator project, cell-based, FluxOR thallium flux, duplicate | hit rate 43% among 1,200 | activity increase over 3SD of controls, % at 10 µM | AID 2282, 2010 | shares compounds with KCNQ2 pot | parental CHO-K1 cells, FluxOR thallium flux fluorescence; zero = vehicle mean+3SD, 100% = vehicle-minus-blank window;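 active means signal rise of at least 3 SD above the untreated control mean, in both duplicate wells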;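 further: counter screen of KCNQ2 potentiator hits so any rise reflects channel-independent effects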
KCNQ1 pot spec: human KCNQ1 channel potentiation off-target, confirmation, selectivity assay for KCNQ2 potentiator project, cell-based, CHO, FluxOR thallium flux | shares compounds with KCNQ2 pot | CHO KCNQ1 stable, FluxOR thallium flux fluorescence; beyond 3SD, as % of vehicle-control signal | activation over 3SD threshold, % at 10 µM | hit rate 28% among 1,200;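 active means fluorescence ratio rise of at least 3 SD of vehicle wells above their mean, in both replicate wells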;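 further: 0% = vehicle mean plus 3 SD and 100% = vehicle minus unstimulated blank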
KCNQ2 pot conf: rat KCNQ2 channel potentiators, confirmation, cell-based, CHO, FluxOR thallium flux, duplicate | shares compounds with KCNQ2 pot | CHO-KCNQ2 cells, FluxOR thallium flux fluorescence | potentiation, less the hit threshold, % at 10 µM | hit rate 68% among 1,200;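 active means fluorescence ratio rising 3 SD or more over the vehicle control mean in both replicates, plus primary screen hit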;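 further: peak minus minimum thallium fluorescence divided by baseline after K/Tl stimulus; 0% = vehicle mean plus 3 SD and 100% = vehicle minus unstimulated blank difference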
Kir2-1 sel: mouse Kir2.1 channel activation off-target, confirmation, selectivity assay for KCNQ2 potentiator project, cell-based, HEK293, FluxOR thallium flux. AID 2345, 2010. activity over 3SD threshold, % at 10 µM. hit rate 2% among 1,200. shares compounds with KCNQ2 pot. HEK293 Kir2.1, FluxOR thallium flux fluorescence;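 active means fluorescence ratio rise of at least 3 SD above the vehicle-control mean, seen in both replicates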;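 further: 0% = vehicle mean plus 3 SD and 100% = vehicle minus no-stimulus blank window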
KCNQ2 W236L pot: potentiators of retigabine-insensitive KCNQ2 W236L, mechanism study for KCNQ2 potentiator project, cell-based, rat KCNQ2 W236L, CHO, automated patch clamp | automated patch clamp current | current increase over 3SD of negative controls (%), active compounds read high, % at 25 µM | hit rate 10% among 940 | shares compounds with KCNQ2 pot | AID 2558, 2010;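 active means current increase at least 3 SD of the untreated controls above them in both duplicate recordings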
* hit, by the source's call; i = inactive; x = no result given. Most compounds without a hit are left out; they make up all but 1.6% or so of the library.

SMILES	KCNQ2 pot	KCNQ2 block	Kir21 conf inh	HEK293 ctr	others
COc1ccc(-c2cc(-c3ccccc3)[n+](C)c(-c3ccccc3)c2)cc1	x	i	x	x
COc1ccc(NC(c2ccccc2F)P(=O)(Oc2ccccc2)Oc2ccccc2)cc1 (centres undefined)	x	i	x	x
Oc1ccc(C(=C(Cl)Cl)c2ccc(O)cc2)cc1	11.4*	i	37.5%*	i	CHO-K1 ctr=47.4*;KCNQ1 pot spec=-7.0;KCNQ2 pot conf=0.8*;Kir2-1 sel=-100.0;KCNQ2 W236L pot=i
CCCOC(=O)c1ccc(-[n+]2c(-c3ccccc3)cc(-c3ccccc3)cc2-c2ccccc2)cc1	-6.93	-6.93*	36.5%*	i
CCc1cc(=O)oc2cc(C)cc(OCC(=O)N3CCC(C(=O)O)(c4ccccc4)CC3)c12	x	i	x	x
O=C1CN=C(c2ccccc2)c2cc(Br)ccc2N1	x	i	x	x
O=P(NC(c1ccccc1)c1ccccc1)(Oc1ccccc1)Oc1ccccc1	-5.86	-5.86*	x	x
O=C1C(=O)c2ccccc2-c2ccccc21	6.19*	i	i	i	CHO-K1 ctr=-5.3;KCNQ1 pot spec=-15.3;KCNQ2 pot conf=-1.7;Kir2-1 sel=-29.0;KCNQ2 W236L pot=3.4%*
O=P(Nc1ccccc1)(Nc1ccccc1)Oc1ccccc1	x	i	x	x
CCCCCSc1cc(OC)c(CCN)cc1OC	x	i	46.5%*	i
O=P(C(Cl)Cl)(N1CCCCC1)N1CCCCC1	1.12	i	x	x
CN1CC(C(=O)c2cccc(C(F)(F)F)c2)C(c2ccc(Cl)cc2)C1 (centres undefined)	x	i	41.5%*	59.0%*
O=c1c2ccccc2nc(N2CCCC2)n1-c1ccccc1	x	i	x	x
Cc1ccc(C(=O)N[C@@H](C)CN2C3=NC[C@H](Cc4ccccc4)N3C[C@H]2Cc2ccc(O)cc2)cc1Br	x	i	x	x
COc1ccccc1-n1c(O)c(/C=C2\C=Nc3ccccc32)c(=O)[nH]c1=O	1.21	i	x	x
O=C1C2CCCC1C(N1CCCC1)CC2 (centres undefined)	1.29	i	x	x
COc1ccc(CCNCc2ccc(C)s2)cc1OC	1.37	i	x	x
CCCN1CCc2cccc3c2[C@H]1Cc1ccc(O)c(O)c1-3	-6.03	-6.03*	x	x
CC(C)CNc1c2c(nc3ccccc13)CCC2	3.15	i	x	x
NC(N)=N/N=C/c1ccc(N(c2ccccc2)c2ccccc2)cc1	2.4	i	i	i
CCCCn1c(O)c(C(C)=NCCN2CCCCC2)c(=O)[nH]c1=O	x	i	x	x
COC(=O)C1=C(c2cccc(OC)c2OC)C[C@@H]2CC[C@H]1N2C(=O)NCc1ccccc1	x	i	x	x
Cc1ccc(C[n+]2c(-c3ccc(C)cc3)cc(-c3ccc(C)cc3)cc2-c2ccc(C)cc2)cc1	x	i	11.5%*	i
CCC(=O)Nc1ccc(N2CCN(CC)CC2)c(Cl)c1	x	i	x	x
CC(=O)Nc1ccccc1C(=O)OCc1ccc(C(=O)c2ccccc2)cc1	-6.48	-6.48*	x	x
SMILES	KCNQ2 pot	KCNQ2 block	Kir21 conf inh	HEK293 ctr	others
CC(=O)Nc1ccccc1C(=O)OCc1cccc(F)c1	x	i	x	x
COc1ccccc1NC1(C#N)CCCCC1	x	i	x	x
COc1cc2c(cc1/C=C/[N+](=O)[O-])OCO2	-7.82	-7.82*	x	x
O=C(O)C1C2CC3CC(C2)CC1(n1ncc(N2CCC4(CC2)OCCO4)c(Cl)c1=O)C3 (centres undefined)	x	i	x	x
CCN(CC)CCCN=Cc1c(O)n(CCc2ccc(OC)c(OC)c2)c(=O)[nH]c1=O	x	i	x	x
CON(C)C(=O)Nc1ccc(Cl)cc1	x	i	x	x
O=P(O)(Oc1ccccc1)OC(c1ccccc1)C(F)(F)F (centres undefined)	0.26	i	x	x
O=C(COc1ccc(Br)cc1)N1CCN(Cc2c[nH]c3ccccc23)CC1	-5.82	-5.82*	x	x
O=c1[nH]c(CN2CCNCC2)nc2ccccc12	0.16	i	x	x
[O-]c1ccccc1-[n+]1c(-c2ccccc2)cc(-c2ccccc2)cc1-c1ccccc1	x	i	25.0%*	i
CC(c1ccc(F)cc1)n1cc(C(=O)NCc2ccc3c(c2)OCO3)nn1 (centres undefined)	x	i	x	x
